Laboratory results from PubChem BioAssay.
Values without a mark were called inactive. For some of these results: Measured potencies and affinities stand elsewhere. Activity calls are given as the source filed them. Unless noted, no rule for the calls is given here. Residues, ends and D or L forms follow the SMILES beside them. *: point of attachment. Boc = CC(C)(C)OC(=O)*

Assays:
[1] = antimalarial activity against Dd2 strain (AID 2302;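 active = growth inhibition above 50% at the single 2 µM test dose, taken to imply half-maximal potency below 2 µM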;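 also: 0% = DMSO untreated growth and 100% = chloroquine plus artemisinin killed control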); conditions: P. falciparum Dd2 in RBCs, LDH growth readout, 72 h; at 2 µM; active compounds read high
[2] = human hepatoma cell viability loss – ATP luminescence, cytotoxicity control for P. falciparum antimalarial project, primary screen (AID 2303;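 active = inhibition above 50%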;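 also: 0% = DMSO wells and 100% = digitonin-killed cells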); conditions: HepG2 viability, 24-48 h, at 10 µM, active compounds read high
[3] = target: L-lactate dehydrogenase (Plasmodium falciparum (isolate CDC / Honduras)) (UniProt Q27743); experiment: PfLDH activity inhibition – cell lysate, 3D7 strain, counter-screen for P. falciparum growth inhibition project (AID 2304);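 also: 0% = vehicle and 100% = reference inhibitor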; conditions: P. falciparum 3D7 crude extract, LDH APAD/NBT absorbance; at 2 µM; active compounds read high
[4] = inhibition of 3D7 malaria parasite growth – strain 3D7 (AID 2306);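 also: 0% = DMSO wells and 100% = chloroquine plus artemisinin control wells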; conditions: P. falciparum 3D7 erythrocytic growth, LDH absorbance, 72 h; at 2 µM; active compounds read high
[5] = target: Calcium-dependent protein kinase 1 (Plasmodium falciparum (isolate 3D7)) (UniProt P62344); experiment: PfCDPK1 kinase inhibitors, biochemical, TCAMS library (AID 1159585; cut-off not given, nearly all actives have IC50 up to about 0.98 µM;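 also: inhibitors leave more ATP so luminescence rises with inhibition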); conditions: recombinant PfCDPK1, Kinase-Glo ATP depletion luminescence
[6] = target: Plasmodium falciparum protein kinase 6 (PK6, PF3D7_1337100) (UniProt Q8IDW1); experiment: PfPK6 kinase inhibitors, biochemical, TCAMS library (AID 1159586); conditions: recombinant PfPK6, Kinase-Glo ATP depletion luminescence
[7] = target: Protein kinase 7 (PK7), Plasmodium falciparum 3D7 (PF3D7_0213400) (UniProt Q7YTF7); experiment: inhibition of Plasmodium PK7 catalytic activity – biochemical, TCAMS antimalarial set, Kinase-Glo luminescence (AID 1159587); conditions: recombinant PfPK7, Kinase-Glo ATP depletion luminescence
[8] = target: Calcium-dependent protein kinase 4 (Plasmodium falciparum (isolate 3D7)) (UniProt Q8IBS5); experiment: PfCDPK4 kinase inhibitors, biochemical, TCAMS library (AID 1159588; cut-off not given, nearly all actives have IC50 up to about 0.91 µM); conditions: recombinant PfCDPK4, Kinase-Glo ATP depletion luminescence
Sequence of Calcium-dependent protein kinase 4 (Plasmodium falciparum (isolate 3D7)) (Q8IBS5 whole entry, looked up): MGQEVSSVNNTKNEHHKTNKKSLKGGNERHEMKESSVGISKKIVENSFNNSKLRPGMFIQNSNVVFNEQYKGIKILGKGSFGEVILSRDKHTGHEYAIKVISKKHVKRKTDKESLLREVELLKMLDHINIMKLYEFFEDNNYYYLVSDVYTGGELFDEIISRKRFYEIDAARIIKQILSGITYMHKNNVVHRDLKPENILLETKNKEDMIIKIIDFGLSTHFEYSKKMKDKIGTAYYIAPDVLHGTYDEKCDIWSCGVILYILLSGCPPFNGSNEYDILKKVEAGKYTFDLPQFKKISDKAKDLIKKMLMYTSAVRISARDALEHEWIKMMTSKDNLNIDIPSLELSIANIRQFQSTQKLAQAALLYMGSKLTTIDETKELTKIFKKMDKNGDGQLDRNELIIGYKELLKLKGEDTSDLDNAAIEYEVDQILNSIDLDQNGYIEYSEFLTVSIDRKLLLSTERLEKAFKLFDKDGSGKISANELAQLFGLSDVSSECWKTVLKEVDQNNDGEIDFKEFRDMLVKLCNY

Sequence of Protein kinase 7 (PK7), Plasmodium falciparum 3D7 (PF3D7_0213400) (Q7YTF7 1-343): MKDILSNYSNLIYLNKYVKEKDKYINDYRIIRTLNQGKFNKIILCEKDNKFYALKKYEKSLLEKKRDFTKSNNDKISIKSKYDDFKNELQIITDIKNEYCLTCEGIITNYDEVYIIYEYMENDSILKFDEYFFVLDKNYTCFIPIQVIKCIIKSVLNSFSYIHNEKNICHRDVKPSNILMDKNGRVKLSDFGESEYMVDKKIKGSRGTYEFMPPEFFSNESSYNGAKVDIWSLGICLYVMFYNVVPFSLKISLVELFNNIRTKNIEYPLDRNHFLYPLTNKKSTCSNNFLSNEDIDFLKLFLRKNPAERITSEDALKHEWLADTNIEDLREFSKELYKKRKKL
Sequence of Plasmodium falciparum protein kinase 6 (PK6, PF3D7_1337100) (Q8IDW1 1-305): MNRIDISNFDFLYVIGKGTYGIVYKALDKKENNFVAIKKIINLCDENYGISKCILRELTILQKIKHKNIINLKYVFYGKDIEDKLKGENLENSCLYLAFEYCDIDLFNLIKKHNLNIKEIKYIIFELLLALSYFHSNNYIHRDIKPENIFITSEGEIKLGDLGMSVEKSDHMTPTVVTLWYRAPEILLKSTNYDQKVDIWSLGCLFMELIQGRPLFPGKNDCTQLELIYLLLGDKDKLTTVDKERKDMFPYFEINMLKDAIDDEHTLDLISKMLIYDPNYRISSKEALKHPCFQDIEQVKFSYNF
Sequence of Calcium-dependent protein kinase 1 (Plasmodium falciparum (isolate 3D7)) (P62344 whole entry, looked up): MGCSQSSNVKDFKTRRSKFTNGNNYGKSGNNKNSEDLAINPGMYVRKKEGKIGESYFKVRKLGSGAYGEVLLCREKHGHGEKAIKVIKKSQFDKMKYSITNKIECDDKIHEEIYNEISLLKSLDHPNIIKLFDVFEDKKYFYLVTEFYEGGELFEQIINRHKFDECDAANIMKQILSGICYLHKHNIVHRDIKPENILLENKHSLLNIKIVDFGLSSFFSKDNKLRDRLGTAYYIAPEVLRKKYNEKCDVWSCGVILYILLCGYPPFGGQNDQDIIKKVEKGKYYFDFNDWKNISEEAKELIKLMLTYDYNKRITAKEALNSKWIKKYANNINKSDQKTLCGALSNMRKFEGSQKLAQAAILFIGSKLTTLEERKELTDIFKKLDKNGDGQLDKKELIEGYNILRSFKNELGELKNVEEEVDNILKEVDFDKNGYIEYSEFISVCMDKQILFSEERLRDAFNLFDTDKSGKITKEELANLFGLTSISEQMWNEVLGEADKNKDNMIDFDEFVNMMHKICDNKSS
Sequence of L-lactate dehydrogenase (Plasmodium falciparum (isolate CDC / Honduras)) (Q27743 whole entry, looked up): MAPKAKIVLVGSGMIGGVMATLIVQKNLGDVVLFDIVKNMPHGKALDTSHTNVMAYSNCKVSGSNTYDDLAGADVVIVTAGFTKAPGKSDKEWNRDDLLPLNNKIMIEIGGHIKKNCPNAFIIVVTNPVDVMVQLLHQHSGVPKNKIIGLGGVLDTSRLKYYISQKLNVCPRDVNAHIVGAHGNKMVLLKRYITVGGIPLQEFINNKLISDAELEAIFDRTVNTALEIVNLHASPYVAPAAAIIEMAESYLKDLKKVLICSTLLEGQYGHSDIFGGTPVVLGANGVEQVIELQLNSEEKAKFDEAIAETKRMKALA

Structure (SMILES)	growth inhibition [1]	inhibition [2]	inhibition [3]	growth inhibition [4]	outcome [5]	outcome [6]	outcome [7]	outcome [8]
Nc1nccc(-c2ccc3c(-c4cccc(F)c4)cnc(N)c3c2)n1	44%	41%	5%	93% (active)	inactive	inactive	inactive	inactive
CCC(C)NS(=O)(=O)c1ccc2nc(Nc3ccc(C)cc3)n(C3CCCCC3C)c2c1 (stereo not drawn)	99% (active)	1%	1%	95% (active)	inactive	inactive	inactive	inactive
Cc1ccnc(NC(=O)c2cc(-c3cccc([N+](=O)[O-])c3)nc3onc(C)c23)c1	44%	5%	-1%	91% (active)	inactive	inactive	inactive	inactive
O=C(Nc1cccc(CN2CCN(Cc3ccc(O)cc3)CC2)c1)c1cccc(C(F)(F)F)c1	15%	21%	2%	91% (active)	inactive	inactive	inactive	inactive
CN(Cc1cccc(O)c1)C1CCN(c2cc(NC(=O)c3ccc(F)cc3)ccn2)CC1	9%	24%	-2%	94% (active)	inactive	inactive	inactive	inactive
COC(=O)CC[C@H](NC(=O)[C@H](C)NC(=O)OC(C)(C)C)C(=O)OC (Boc-Ala-Glu(OMe)-OMe)	0%	12%	-2%	95% (active)	inactive	inactive	inactive	inactive
O=C(/C=C/c1ccc(Cl)c(Cl)c1)NCCCCCN1CCC(NC(=O)Nc2ccc(Cl)c(Cl)c2)CC1	1%	23%	0%	102% (active)	inactive	inactive	inactive	inactive
CCc1c(CCNCCCCCCNCCc2ccc(OC)c(OC)c2C)ccc(OC)c1OC	1%	16%	5%	98% (active)	inactive	inactive	inactive	inactive
COc1ccc(CNc2ccc3nc(N)nc(N)c3c2)cc1	84% (active)	39%	-4%	99% (active)	inactive	inactive	inactive	inactive
COc1cc(N)cc2sc(N)nc12	99% (active)	0%	-2%	99% (active)	inactive	inactive	inactive	inactive
N#Cc1ccc(C(=O)NC2CCN(CCCCCNC(=O)/C=C/c3ccc(Cl)c(Cl)c3)CC2)cc1	1%	13%	-4%	98% (active)	inactive	inactive	inactive	inactive
CC(C)(C)c1ccc(CN2CCC(CNC(=O)c3cc(-c4cccc(F)c4)cs3)C2)cc1 (stereo not drawn)	55% (active)	32%	3%	100% (active)	inactive	inactive	inactive	inactive
CCC(=O)N[C@@H]1CN[C@@H](C#Cc2cc3c(Nc4ccc(OCc5cccc(F)c5)c(Cl)c4)ncnc3s2)C1	-5%	46%	-3%	82% (active)	inactive	inactive	inactive	inactive
CC(C)c1cc(Oc2c(I)cc(CCN=C(N)N)cc2I)ccc1O	54% (active)	19%	3%	98% (active)	inactive	inactive	inactive	inactive
COc1ccc(CCN(C)CCOc2ccc(NC(=O)COc3ccc4sc5ccccc5c(=O)c4c3)cc2)cc1OC	91% (active)	99% (active)	-1%	100% (active)	inactive	inactive	inactive	inactive
CO/C(=C\C=C\c1cc2cc(Cl)c(Cl)cc2[nH]1)C(=O)NC1CCN(CCOc2ccccc2)CC1	94% (active)	35%	-3%	101% (active)	inactive	inactive	inactive	inactive
CCC[C@]1(C)CSc2ccccc2[C@@H](c2ccccc2)N1	2%	60% (active)	-3%	87% (active)	inactive	inactive	inactive	inactive
c1cc(-c2cc3ccc(C4=NCCN4)cc3[nH]2)ccc1C1=NCCN1	99% (active)	15%	-1%	97% (active)	inactive	inactive	inactive	inactive
Cc1cccc2[nH]c(-c3cccc(-c4cccc(C(=O)NCCc5cn(C)cn5)c4)c3)nc12	78% (active)	12%	8%	101% (active)	inactive	inactive	inactive	inactive
COc1ccccc1Nc1nc(NC2CCN(C)CC2)cc(-c2cccc(C(F)(F)F)c2)n1	71% (active)	100% (active)	-10%	95% (active)	inactive	inactive	inactive	inactive
CN(C)CCOc1cc(NC(=O)Nc2cccc3c(-c4ccncc4)cccc23)ccc1I	28%	20%	0%	100% (active)	inactive	inactive	inactive	inactive

Structure (SMILES)	growth inhibition [1]	inhibition [2]	inhibition [3]	growth inhibition [4]	outcome [5]	outcome [6]	outcome [7]	outcome [8]
FC(F)(F)c1ccc2nc(-c3ccc(-c4ccc(CN5CCN(c6ccncc6)CC5)cc4)s3)[nH]c2c1	50% (active)	97% (active)	2%	100% (active)	inactive	inactive	inactive	inactive
CCOC(=O)c1[nH]c(-c2ccc(-c3ccccc3)cc2)nc1N	2%	-1%	6%	98% (active)	inactive	inactive	inactive	inactive
CC(=O)Oc1cc(C)ccc1C1CCN(CCCCNC(=O)c2ccc(NC(=O)c3ccc(Cl)cc3)cc2)CC1	57% (active)	12%	-5%	100% (active)	inactive	inactive	inactive	inactive
CC(C)CCN1CCCN(Cc2ccc(C(=O)Nc3ccc(Cl)cc3)cc2)CC1	15%	46%	4%	94% (active)	inactive	inactive	inactive	inactive
O=C(Nc1cccc(-c2cccc(-c3nc4ccccc4[nH]3)c2)c1)Nc1ccc(F)c(F)c1F	95% (active)	78% (active)	-1%	98% (active)	inactive	inactive	inactive	inactive
CN(C)CCC(O)(c1ccc(Br)cc1)c1cccnc1 (stereo not drawn)	1%	22%	5%	96% (active)	inactive	inactive	inactive	inactive
O=C(Cn1c(SCc2cccc(F)c2F)cc(=O)c2ccccc21)N(CCc1cnc[nH]1)Cc1ccc(-c2ccc(C(F)(F)F)cc2)cc1	72% (active)	18%	7%	101% (active)	inactive	inactive	inactive	inactive
COC(=O)c1sc2ccccc2c1NC(=O)c1ccc(C)c(C)c1	48%	4%	-7%	88% (active)	inactive	inactive	inactive	inactive
CCN(CC)CCCC(C)Nc1c(-c2ccc(Br)cc2)cnc2ccccc12 (stereo not drawn)	95% (active)	7%	-1%	100% (active)	inactive	inactive	inactive	inactive
CC1(C)N=C(N)N=C(N)N1OCc1cc(Cl)cc2c1OCOC2	64% (active)	65% (active)	-1%	95% (active)	inactive	inactive	inactive	inactive
CCN(CC)CCn1c(=N)n(CC(O)c2ccc(Cl)c(Cl)c2)c2ccccc21 (stereo not drawn)	88% (active)	35%	6%	99% (active)	inactive	inactive	inactive	inactive
CCCN(CC1CC1)c1ncc(-c2cccc(CNCCC3CCCN3C)c2)cn1 (stereo not drawn)	43%	77% (active)	7%	98% (active)	inactive	inactive	inactive	inactive
Cc1cccc2[nH]c(-c3ccc(-c4cccc(CNCc5cccc(N)c5)c4)cc3)nc12	87% (active)	0%	-4%	101% (active)	inactive	inactive	inactive	inactive
COc1cc2nc(N3CCN(C(=O)c4cccc(I)c4)CC3)nc(N)c2cc1OC	26%	11%	2%	88% (active)	inactive	inactive	inactive	inactive
NC(=NCc1ccccc1Cl)NCCc1c[nH]c2ccccc12	45%	16%	2%	83% (active)	inactive	inactive	inactive	inactive
O=C(C(=O)c1ccc(Nc2ccnc3cc(-c4ccccn4)ccc23)cc1)c1ccccc1	34%	22%	-4%	93% (active)	inactive	inactive	inactive	inactive
COc1ccc(NS(=O)(=O)c2ccc(C(=O)Nc3ccc(OC(F)(F)F)cc3)cc2)cc1N1CCN(CC2CC2)CC1	-2%	18%	3%	89% (active)	inactive	inactive	inactive	inactive
CS(=O)(=O)CCNCc1cc(-c2cc3ncnc(Nc4ccc(OCc5cccc(F)c5)c(Cl)c4)c3s2)cs1	48%	8%	-2%	99% (active)	inactive	inactive	inactive	inactive
Cc1csc2nc(-c3ccccn3)nc(Nc3ccncn3)c12	85% (active)	47%	-3%	97% (active)	inactive	inactive	inactive	inactive
Cc1c(S(=O)(=O)Nc2ccc3nccc(N4C[C@@H](C)N[C@@H](C)C4)c3c2)sc2ccc(Cl)cc12	-4%	-8%	5%	92% (active)	inactive	inactive	inactive	inactive
